As a reminder, the inhibition is the share of the control response that was lost under treatment.

The source of these data is PubChem BioAssay AID651780 (The Scripps Research Institute Molecular Screening Center, 2012).

Out of some 2,400 compounds screened, about 1,800 (75%) were called active. No stated cut-off is given here; in the data, active means inhibition above about 22%; inactive means the rest. So high a share suggests a set chosen from earlier hits. Not all results are given here.

This assay can be described thus: calcium response inhibition in counter-screen line – cell-based, fluorescence, counter-screen for hTAAR1 antagonist project (AID 651780).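 Further: CHO-Ga16 host cells stimulated with ATP at an EC80 level; 0% = agonist EC80 plus vehicle and 100% = vehicle without agonist.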 Particulars: counterscreen cell line, antagonist mode, at 3 µM, active compounds read high.
In the case of `COC(=O)C1=C(c2ccccc2OCc2ccccc2)C[C@@H]2CC[C@H]1N2C(=O)NCc1ccc(OC)cc1`, the inhibition is 22.2% (active).
The figure for `COC(=O)C1=C(c2ccc(F)cc2OCc2ccccc2)C[C@@H]2CC[C@H]1N2C(=O)NCc1ccc(OC)c(OC)c1` is 24.8% (active); for `O=C1C2(Cl)C3(Cl)C4(Cl)C(Cl)(Cl)C5(Cl)C3(Cl)C1(Cl)C5(Cl)C24Cl` (stereo not drawn) it is 24.9% (active).
